Screening results as filed in PubChem BioAssay.
USP28 inh: human USP28 deubiquitinase inhibition. inhibition, % at 25 µM. hit rate 3% among 47,000. AID 1645857. Q96RU2. purified USP28, Ub-rhodamine cleavage fluorescence, 30 min
USP8 block: inhibitors of human USP8 deubiquitinase | P40818 | purified USP8, Ub-rhodamine cleavage fluorescence, 30 min | inhibition, % at 20 µM | hit rate 4.2% among 47,000 | AID 1645853
USP30 block: inhibitors of human USP30 deubiquitinase | inhibition, % at 25 µM | Q70CQ3 | purified USP30, Ub-rhodamine cleavage fluorescence | AID 1645860 | hit rate 5.3% among 47,000
Target sequence (Q70CQ3 whole entry, looked up): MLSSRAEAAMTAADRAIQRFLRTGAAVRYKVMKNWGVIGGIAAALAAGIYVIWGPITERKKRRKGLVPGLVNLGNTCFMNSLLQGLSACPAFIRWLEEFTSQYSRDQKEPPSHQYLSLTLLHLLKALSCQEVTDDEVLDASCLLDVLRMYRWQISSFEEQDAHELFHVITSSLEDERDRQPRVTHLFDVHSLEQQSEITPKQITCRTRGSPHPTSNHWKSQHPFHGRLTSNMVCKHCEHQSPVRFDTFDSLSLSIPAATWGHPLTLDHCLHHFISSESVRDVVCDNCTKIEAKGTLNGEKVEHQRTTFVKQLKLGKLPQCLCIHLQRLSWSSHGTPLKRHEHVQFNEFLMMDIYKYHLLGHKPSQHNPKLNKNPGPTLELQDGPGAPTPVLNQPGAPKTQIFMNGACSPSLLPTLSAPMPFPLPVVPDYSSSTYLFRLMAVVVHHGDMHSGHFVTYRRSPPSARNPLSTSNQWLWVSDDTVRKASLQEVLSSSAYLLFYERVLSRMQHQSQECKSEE
USP17 block: human USP17-like deubiquitinase inhibition | A8MUK1 | purified USP17, Ub-rhodamine cleavage fluorescence, 3 h | inhibition, % at 50 µM | hit rate 6.5% among 47,000 | AID 1645855
* = called active by the depositor; . = no result shown. A selection: hits, their analogues and other compounds. The true share with any hit is near 13%. No stated cut-off is given here; in the data, active means inhibition above about 30%; inactive means the rest.

SMILES | USP28 inh | USP8 block | USP30 block | USP17 block
COc1ccc(OC)c(N(C(=O)CCCC(=O)Nc2ccccn2)C(C(=O)NC2CCCCC2)c2ccc(F)cc2)c1 (stereo unspecified) | -4 | 6 | 9 | 35*
COc1ccc(NC(=O)C2CCN(c3cncnc3N(C)C)CC2)cc1OC | 72* | -11 | -8 | 2
COc1ccc(CNC(=O)CC(C)(C)CC2=NS(=O)(=O)c3ccccc3N2)cc1 | 10 | 12 | 18 | 11
Cc1ccc(-c2cnc(C3CC3)o2)cc1S(=O)(=O)Nc1ccc(F)c(Cl)c1 | 29 | 4 | 2 | 66*
Cc1ccc(CNc2cc(-n3cccn3)ncn2)cc1 | 31* | 0 | -3 | 20
CCOC(=O)c1noc2ncn(Cc3nc(-c4ccc(C)cc4)oc3C)c(=O)c12 | 13 | 6 | 35* | 31*
COc1ccc(S(=O)(=O)N2CCN(C(=O)c3cccnc3)CC2)cc1 | -3 | 1 | 2 | -9
CCCCCCCc1cc(O)cc(O)c1 | 77* | 14 | 20 | 5
Cc1c(Cl)cccc1NS(=O)(=O)c1ccc2[nH]cc(C(=O)N3CCCCCC3)c(=O)c2c1 | 3 | -77 | -82 | -14
Cc1ccc(S(=O)(=O)c2nnn3c2nc(Nc2cccc(C)c2C)c2ccccc23)cc1 | 4 | 67* | 30 | 22
CN1CCc2c(sc3nc(SCC(=O)Nc4nccs4)nc(N)c23)C1 | . | -27 | . | 38*
O=C(CCCCCn1c(=O)c2sccc2n(CC(=O)c2ccc(Cl)c(Cl)c2)c1=O)NCc1ccc2c(c1)OCO2 | 3 | 89* | 6 | 20
O=c1[nH]c2c(cnn2Cc2ccccc2)c(O)c1-c1nc(-c2ccccc2F)no1 | -9 | 6 | -20 | -7
O=C(Nc1cccc(C(F)(F)F)c1)N1CCC2(CC1)Nc1ccccc1-n1cccc12 | 7 | 3 | 43* | 21
Cc1ccccc1C(=O)c1ccc(C(=O)NC2CCCCCC2)[nH]1 | 4 | 41* | 52* | 14
Cc1ccc(NC(=O)c2ccccc2)c(=O)n1CC(=O)N1CCOCC1 | 9 | 14 | 18 | 10
CCOC(=O)c1cc2c(CSc3ccccc3)nn(C)c2s1 | 34* | 28 | 36* | 28
CCOc1ccc2c(c1)c(=O)c(C(=O)c1ccc(C)cc1)cn2CC(=O)Nc1ccc(C)cc1 | 12 | 95* | 10 | 8
CC1=C(C(=O)Nc2ccccc2C)C(c2ccc(OCc3ccccc3F)cc2)n2ncnc2N1 (stereo unspecified) | 5 | 13 | 19 | 62*
CCOC(=O)c1cnn(-c2ccc(C(=O)NCCCN3CCCCCC3)cc2)c1N | -30 | -11 | -116 | 10
COc1ccccc1NC(=O)NCc1nnnn1-c1ccccc1 | 15 | 3 | 32* | 10
CCc1ccc(NC(=O)CSc2ncc(S(=O)(=O)c3ccccc3)c(=O)[nH]2)cc1 | 16 | 2 | 38* | 27
CSc1nc(NCCCO)c2sc3nc(-c4ccccc4)c4c(c3c2n1)CCC4 | -4 | -2 | 29 | -18
COc1ccc(NC(=O)c2[nH]nc3c2COc2ccccc2-3)c(OC)c1 | 21 | 59* | 10 | 77*
COc1ccc(S(=O)(=O)c2nnn(-c3cccc(OC)c3)c2C)cc1 | 0 | 5 | -13 | -11
SMILES | USP28 inh | USP8 block | USP30 block | USP17 block
O=C1N(c2cccnc2)C(=O)C2(Cc3ccccc3)CCN(Cc3ccccn3)CCN12 (stereo unspecified) | -18 | -33 | -20 | -12
COCCn1c(C(=O)Nc2ccc(C(C)=O)cc2)cc2c(=O)n(C)c(=O)n(C)c21 | 0 | -2 | -9 | 0
Cc1ccc(NC(=O)CC2=NC(=O)C(CC(=O)Nc3ccccc3C)S2)cc1 (stereo unspecified) | 0 | 39* | -22 | -21
CC1CCC2(C(=O)O)CCC3(C)C(=CCC4C5(C)CCC(O)C(C)(C)C5CCC43C)C2C1C (mixture of isomers) | 16 | 2 | 40* | 23
CCc1ccc(C(C)NC(=O)C2CCN(c3ccc4nncn4n3)CC2)cc1 (stereo unspecified) | 54* | 3 | 9 | 7
O=C(CSc1n[nH]c(-c2cc(Br)ccc2O)n1)NCCc1ccccc1 | 25 | 81* | 11 | 38*
COc1ccc(C(=O)O)cc1S(=O)(=O)N1CCCc2ccccc21 | 11 | 80* | 5 | 42*
CC(C)N(Cc1cc(=O)[nH]c2ccccc12)C(=O)c1ccccc1 | -7 | 0 | -10 | -3
CCOC(=O)c1cc(-c2ccccc2)sc1NC(=O)c1cccc(Cl)c1 | 8 | 16 | 22 | 13
C[C@@H]1C(=O)N2CCN(S(=O)(=O)c3ccc(Cl)cc3)C[C@H]2C(=O)N1C | . | 2 | . | 11
CN(C(=O)Cn1cc(S(=O)(=O)N2CCCCCC2)ccc1=O)c1ccccc1 | 10 | 10 | 20 | 7
Cc1ccccc1-c1nnc(-c2ccc(C(=O)N(C)C(C)c3ccccc3)cc2)o1 (stereo unspecified) | -7 | 3 | -7 | 5
CCOc1ccc(-c2ccc3nnc(SCC(=O)Nc4cccc(C(C)=O)c4)n3n2)cc1 | 43* | 26 | 48* | 61*
O=C(CNC(=O)c1cc2c(=O)n3ccccc3nc2s1)c1ccccc1 | -75 | 44* | -214 | -34
Cc1cc(/C=C2\C(=N)N3N=CSC3=NC2=O)c(C)n1-c1cccc(F)c1 | -52 | -13 | -157 | -29
CC1CCN(c2cc(-n3cnc(C(=O)N4CCCCC4)c3)ncn2)CC1 | 51* | 0 | -4 | -3
COC(=O)CSc1nnc(-c2ccccc2O)n1Cc1ccccc1 | 10 | 37* | 20 | -12
COc1cnc(CSc2ncccn2)cc1OCC(=O)Nc1ccc(C)cc1C | -13 | -52 | 9 | 8
COc1ccc(CCNC(=O)c2ccc3c(=O)n(-c4ccccc4OC)cnc3c2)cc1 | 26 | -10 | -16 | -27
Cc1ccc(-n2nc(C)c(/C=C(\C#N)c3nc4ccccc4[nH]3)c2C)cc1C | -57 | -44 | -280 | -72
CC(C)C(=O)O[C@H]1[C@H](C)C(=O)O[C@@H](C)[C@@H](NC(=O)c2cccc(NC=O)c2O)C(=O)O[C@@H]1C | 18 | -31 | 35* | 45*
O=C(Nc1ccc(F)cc1)c1ccc(N2CCCCS2(=O)=O)cc1Cl | 19 | 0 | -1 | 18
c1cncc(-c2nc(NCCCN3CCOCC3)cc(-c3ccncc3)n2)c1 | . | -25 | . | -14
COc1ccc(C2CN3C(=O)CN(Cc4ccccc4Cl)C(=O)[C@]3(C)c3[nH]c4ccccc4c32)cc1 (stereo partly specified) | -1 | 0 | -25 | -5
CCc1ccccc1N1C(=O)CN(S(C)(=O)=O)CC1(C)C(=O)NC1CCCC1 (stereo unspecified) | 0 | 2 | 12 | 0
COc1ccc(CCNC(=O)CSc2nnc(CNC(=O)COc3ccc(Cl)cc3)o2)cc1OC | 25 | 19 | 34* | 46*
Cc1ccc(NC(=O)c2ccc(N3CCCCC3)nn2)c(Cl)c1 | -2 | 0 | -24 | 25
COc1ccccc1CNc1nc(-c2nnc(-c3ccccc3)o2)nc2ccccc12 | 3 | 36* | 44* | 38*
